The source made the active and inactive calls.
Legend:
[1] = compounds binding Alexa647 anti-His antibody – biochemical, small-molecule microarray, 635 nm fluorescence, artefact control for SMM control protein annotation, primary screen (AID 1128); conditions: higher = more signal;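 further: score merges feature fluorescence with signal-to-noise for each printed compound spot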
[2] = system: Human papillomavirus type 1a E7 protein (residues 1-88); assay: HPV1a E7 small-molecule binders, primary screen, biochemical, small-molecule microarray, residues 1-88, 635 nm (AID 1129); conditions: small-molecule microarray binding, fluorescence 635 nm; higher = more signal
[3] = target: Focal adhesion kinase 1 (Homo sapiens) (UniProt Q05397); assay: PTK2 protein binding on printed compound slides – biochemical, small-molecule microarray, 635/667 nm fluorescence, BSA, DTT, primary screen (AID 1130); conditions: 635 nm fluorescence, higher = more signal;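 further: composite of spot emission at 667 nm and signal to noise over triplicate slides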
[4] = system: Fibrinogen (Alexa647-labelled); assay: Alexa647-fibrinogen binding to printed small molecules – biochemical, small-molecule microarray, 635/667 nm fluorescence, artefact control for SMM control-protein annotation, profiling panel (AID 1131); conditions: fibrinogen-A647 binding fluorescence, higher = more signal;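 further: z-score merges 667 nm fluorescence with per-spot signal-to-noise over triplicate slides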
[5] = target: Follistatin (Homo sapiens) (UniProt P19883); assay: FST protein binding to printed compounds – biochemical, small-molecule microarray, 635/667 nm fluorescence, primary screen (AID 1132); conditions: 635 nm fluorescence, higher = more signal
[6] = target: Fibroblast growth factor 2 (Homo sapiens) (UniProt P09038); assay: basic fibroblast growth factor binding to printed compounds – biochemical, small-molecule microarray, 635/667 nm fluorescence, primary screen (AID 1133); conditions: FGF2, fluorescence 635/667, higher = more signal
[7] = JC-1 mitochondrial potential readout, lung cancer cells – cell-based, A549, JC-1 fluorescence, basal, 24 h, 100 nL, profiling panel (AID 1138); conditions: higher = more signal;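 further: A549 lung adenocarcinoma cells under basal conditions with no added stimulus; test concentration not given here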
Lefty1 = Lefty1 protein binding to printed compounds – biochemical, small-molecule microarray, 635/667 nm fluorescence, primary screen (AID 1139); conditions: fluorescence 635/667, higher = more signal
[8] = system: wheat germ agglutinin (Triticum aestivum), Alexa647-labelled; assay: Alexa647-WGA lectin binding to printed small molecules – biochemical, small-molecule microarray, 635/667 nm fluorescence, artefact control for SMM control-protein annotation, profiling panel (AID 1140); conditions: WGA-A647 binding, 635 nm fluorescence, higher = more signal;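 further: score merges 667 nm feature emission with signal to noise over triplicate slides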
[9] = target: Luciferin 4-monooxygenase (Photinus pyralis) (UniProt P08659); assay: inhibition of purified Photinus pyralis luciferase – biochemical, luminescence, purified enzyme, 2006 set, primary screen (AID 1141); conditions: purified firefly luciferase, SteadyGlo luminescence, 30 min; higher = more signal, called active from +8 up or from −8 down;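 further: cell-free assay with purified firefly luciferase at 100 ng per well in PBS; test concentration not given here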
Chain of Luciferin 4-monooxygenase (Photinus pyralis) (P08659 whole entry, looked up): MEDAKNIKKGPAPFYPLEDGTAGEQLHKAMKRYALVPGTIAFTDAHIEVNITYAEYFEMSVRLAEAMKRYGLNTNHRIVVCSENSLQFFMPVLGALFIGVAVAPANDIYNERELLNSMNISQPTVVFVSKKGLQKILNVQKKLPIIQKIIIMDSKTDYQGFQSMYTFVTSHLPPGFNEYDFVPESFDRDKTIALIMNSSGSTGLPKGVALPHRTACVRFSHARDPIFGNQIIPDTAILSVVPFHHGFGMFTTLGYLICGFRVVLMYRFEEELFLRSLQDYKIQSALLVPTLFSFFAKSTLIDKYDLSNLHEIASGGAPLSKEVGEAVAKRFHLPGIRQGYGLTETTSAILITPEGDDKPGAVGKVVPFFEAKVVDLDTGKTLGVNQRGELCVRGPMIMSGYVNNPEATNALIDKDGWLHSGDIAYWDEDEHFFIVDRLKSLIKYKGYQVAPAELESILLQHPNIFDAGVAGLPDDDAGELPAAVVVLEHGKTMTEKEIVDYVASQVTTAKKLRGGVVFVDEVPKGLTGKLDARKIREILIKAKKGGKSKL

Chain of Focal adhesion kinase 1 (Homo sapiens) (Q05397 whole entry, looked up): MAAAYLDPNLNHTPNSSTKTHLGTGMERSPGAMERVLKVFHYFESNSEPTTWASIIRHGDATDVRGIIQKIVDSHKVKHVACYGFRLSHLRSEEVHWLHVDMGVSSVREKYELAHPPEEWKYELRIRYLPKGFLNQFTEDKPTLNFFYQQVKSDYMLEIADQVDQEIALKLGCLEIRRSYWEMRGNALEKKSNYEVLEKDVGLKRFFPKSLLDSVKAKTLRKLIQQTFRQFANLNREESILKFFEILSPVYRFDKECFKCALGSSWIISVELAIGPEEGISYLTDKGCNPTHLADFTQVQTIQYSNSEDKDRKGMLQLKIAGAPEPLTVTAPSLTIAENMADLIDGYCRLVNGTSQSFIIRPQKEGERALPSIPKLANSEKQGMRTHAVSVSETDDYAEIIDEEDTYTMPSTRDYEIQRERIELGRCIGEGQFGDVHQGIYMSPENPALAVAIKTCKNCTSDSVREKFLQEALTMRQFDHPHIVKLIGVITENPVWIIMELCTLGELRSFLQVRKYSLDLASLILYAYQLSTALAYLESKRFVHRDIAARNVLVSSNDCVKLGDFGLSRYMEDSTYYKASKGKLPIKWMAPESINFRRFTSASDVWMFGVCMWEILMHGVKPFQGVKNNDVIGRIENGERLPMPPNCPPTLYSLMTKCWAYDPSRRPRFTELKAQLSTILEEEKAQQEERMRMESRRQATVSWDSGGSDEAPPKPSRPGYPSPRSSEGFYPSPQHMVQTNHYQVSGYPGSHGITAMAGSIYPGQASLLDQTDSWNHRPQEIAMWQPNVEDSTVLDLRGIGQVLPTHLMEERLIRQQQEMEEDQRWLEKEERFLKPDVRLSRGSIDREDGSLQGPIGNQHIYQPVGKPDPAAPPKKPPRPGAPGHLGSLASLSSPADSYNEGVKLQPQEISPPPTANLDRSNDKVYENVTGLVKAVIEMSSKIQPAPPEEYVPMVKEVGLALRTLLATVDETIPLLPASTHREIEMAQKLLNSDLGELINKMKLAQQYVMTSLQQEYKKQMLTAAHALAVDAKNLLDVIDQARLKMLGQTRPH
Chain of Follistatin (Homo sapiens) (P19883 whole entry, looked up): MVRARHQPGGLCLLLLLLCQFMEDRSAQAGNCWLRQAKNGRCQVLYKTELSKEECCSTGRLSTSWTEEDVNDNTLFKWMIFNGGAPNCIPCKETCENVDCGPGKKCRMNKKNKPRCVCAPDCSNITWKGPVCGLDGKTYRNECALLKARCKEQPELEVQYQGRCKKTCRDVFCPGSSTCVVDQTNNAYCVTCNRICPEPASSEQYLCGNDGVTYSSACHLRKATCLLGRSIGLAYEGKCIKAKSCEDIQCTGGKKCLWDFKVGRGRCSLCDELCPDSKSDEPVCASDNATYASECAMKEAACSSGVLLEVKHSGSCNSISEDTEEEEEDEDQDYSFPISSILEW
Chain of Fibroblast growth factor 2 (Homo sapiens) (P09038 whole entry, looked up): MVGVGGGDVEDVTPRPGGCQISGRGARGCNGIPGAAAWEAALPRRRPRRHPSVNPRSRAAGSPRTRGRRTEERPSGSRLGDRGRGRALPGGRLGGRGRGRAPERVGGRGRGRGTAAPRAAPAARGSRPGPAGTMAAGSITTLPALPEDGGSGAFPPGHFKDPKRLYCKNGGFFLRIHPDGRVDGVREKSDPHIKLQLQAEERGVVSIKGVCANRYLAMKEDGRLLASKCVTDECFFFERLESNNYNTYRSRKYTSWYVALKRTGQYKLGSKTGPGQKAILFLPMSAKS

Structure (SMILES) | composite z-score [1] | composite z-score [2] | composite z-score [3] | composite z-score [4] | composite z-score [5] | composite z-score [6] | z-score [7] | composite z-score (Lefty1) | composite z-score [8] | z-score [9]
NCCCCCNC(=O)[C@@H]1C[C@@H]2C(=O)N3CCC[C@H]3C(=O)N2[C@@H]1c1ccc(O)cc1 | 0.509 | 1.18 | 0.139 | 0.788 | 1.17 | 0.428 | 0.375 | 1.08 | 0.955 | -0.444 (inactive)
CC(=O)NCCCC[C@@H]1NC(=O)[C@H]2C[C@@H](C(=O)NCCCCCNC(=O)CS)[C@@H](c3cccc(OCCO)c3)N2C1=O | 2.85 | 0.616 | 0.598 | 0.108 | 1.33 | 1.6 | 0.0396 | 0.157 | 0.29 | -1.36 (inactive)
COC(=O)[C@@]1(Cc2ccccc2CN=[N+]=[N-])N=C(c2ccc(OCCCO)cc2)O[C@H]1c1ccccc1 | 2.5 | 0.942 | 0.32 | 0.191 | 1.21 | 0.255 | -0.734 | 0.143 | 0.255 | -2.03 (inactive)
CN(C)CCCC[C@@H]1NC(=O)[C@@H]2C[C@H](C(=O)O)[C@H](c3cccc(OCCO)c3)N2C1=O | 1.22 | -0.544 | -0.335 | 0.438 | 0.072 | 1.17 | 0.0092 | -0.528 | -0.138 | -0.836 (inactive)
C=C(CCCC)C(=O)CC[C@@H](OC(=O)c1cccnc1)c1ccc(OCCO)cc1 | 0.0583 | 0.581 | -0.471 | -0.0496 | 1.47 | 1.56 | 0.335 | 1.57 | 0.363 | -3.15 (inactive)
CC(C)(C)OC(=O)CC[C@]1(C(=O)N2CCCCC2)COC(c2ccc(OCCCO)cc2)=N1 | 2.11 | 1.23 | 0.857 | 1 | 0.778 | -0.0857 | -0.29 | 0.197 | 1.12 | -0.3 (inactive)
CC(C)C(=C=CC[C@H](O)c1cccc(OCCO)c1)CCO | -0.0157 | -0.374 | 0.107 | -1 | 0.277 | 0.138 | 0.346 | 0.67 | 0.108 | 0.371 (inactive)
O=c1cccc(-c2ccc(F)cc2)o1 | 0.198 | 0.734 | 0.111 | -0.191 | 0.456 | 0.898 | -0.0822 | 0.571 | 0.62 | 1.73 (inactive)
COc1ccc(NC(=O)O[C@H]2[C@@H]3OC(=O)[C@H](Cc4cccc(Br)c4)C/C=C/C[C@@H](Cc4cccc(Br)c4)C(=O)O[C@H]3[C@@H](OC)O[C@@H]2CO)cc1 | 0.66 | 0.632 | 1.73 | 0.145 | 0.358 | 0.293 | 1.69 | 1.16 | 0.464 | -1.29 (inactive)
C[C@@]12COC[C@]13C=C(Br)[C@H](C2)[C@@]1(CO1)C3=O | 0.0359 | -1.59 | -0.306 | -0.376 | -0.222 | -0.757 | 1.02 | -0.0487 | -0.388 | 0.198 (inactive)
C=CCNC(=O)[C@@H]1[C@H]2C(=O)O[C@H](c3ccccc3)[C@H](c3ccccc3)N2[C@H](c2ccc(OCCO)cc2)[C@@]12C(=O)N(C(=O)OCCOC)c1ccc(C#CCCO)cc12 | 0.32 | 1.17 | 1.12 | 0.736 | 1.33 | 0.482 | -0.295 | 1.1 | 0.719 | -11.1 (active)
COCCOC(=O)N1C(=O)[C@@]2(c3cc(C#CCC(C(=O)OC)C(=O)OC)ccc31)[C@H](C(=O)NC[C@H](O)c1ccccc1)[C@H]1C(=O)O[C@H](c3ccccc3)[C@H](c3ccccc3)N1[C@@H]2c1ccc(OCCO)cc1 | 1.02 | 1.19 | 0.427 | 0.891 | 1.4 | 1.58 | -1.58 | 1.32 | 0.309 | -0.997 (inactive)
C=CCC(OC(C)=O)[C@@H]1[C@@H](N(Cc2ccc(-c3ccccc3)cc2)C(=O)Cc2ccc(F)cc2)c2cc(OCCCO)ccc2N1C(=O)Cc1ccc2ccccc2c1 (stereo not given in full) | -0.631 | -0.0842 | 0.318 | -0.198 | 0.305 | -0.0712 | 1.85 | -0.0639 | 0.139 | -1.2 (inactive)
C=C[C@@H](OC)[C@H](OC(=O)Nc1ccc(OC)cc1)c1ccc(OC)c(O)c1 | 0.122 | -1.06 | -0.384 | -1.1 | 0.0112 | -0.685 | 0.232 | -0.396 | -0.0358 | -0.737 (inactive)
CN1C(=O)C2C=CC(C(O)c3ccc(I)cc3)N(Nc3ccccc3)C2C1=O (stereo not given) | 0.276 | 1.22 | -0.161 | 1.02 | 1.19 | 0.979 | 0.255 | 0.465 | 0.86 | -0.431 (inactive)
COc1cc2c(cc1O)C(c1cccs1)N(Cc1sc3ccccc3c1Cl)CC2 (stereo not given) | 2.64 | 1.28 | 0.379 | 1.01 | 1.14 | 0.841 | -0.702 | 0.72 | 1.19 | -0.42 (inactive)

Structure (SMILES) | composite z-score [1] | composite z-score [2] | composite z-score [3] | composite z-score [4] | composite z-score [5] | composite z-score [6] | z-score [7] | composite z-score (Lefty1) | composite z-score [8] | z-score [9]
CN1C(=O)[C@@]2(Cc3ccccc3)N=C(c3ccc(OCCCO)cc3)O[C@H]2c2ccccc21 | 1.32 | 1.22 | 0.241 | 0.619 | 1.48 | 1.25 | 0.558 | 0.941 | 0.3 | -6.41 (inactive)
CC(C)[Si]1(C(C)C)OCc2cc(-c3ccc(-c4ccc(Cl)c(Cl)c4)o3)nc(CCc3ccccc3)c21 | -1.14 | -0.122 | 0.164 | -0.0058 | -0.0289 | -0.11 | 1.4 | 0.0028 | 0.0809 | -2.45 (inactive)
NC(=O)[C@H]1[C@@H]2C(=O)O[C@@H](c3ccccc3)[C@@H](c3ccccc3)N2[C@@H](c2ccc(O)cc2)[C@]12C(=O)Nc1ccccc12 | 0.53 | -0.189 | -0.91 | -1.61 | -0.441 | -0.943 | -0.186 | -0.502 | -1.03 | -0.794 (inactive)
Cc1ccc(N2C(=O)c3ccccc3[C@](C)(C(=O)NCc3ccccc3)[C@@H]2c2ccc(CO)cc2)nc1 | 2.31 | -0.27 | 0.771 | -0.887 | 1.31 | 0.464 | -0.425 | -0.0828 | 0.0023 | -1.1 (inactive)
CC(=O)n1cc(C(O)C2C=CC3C(=O)N(c4ccccc4)C(=O)C3N2Nc2ccc(C(C)C)cc2)c2ccccc21 (stereo not given) | 0.701 | 1.2 | 1.03 | 1.02 | 1 | 0.672 | 0.662 | 0.304 | 0.743 | 0.22 (inactive)
C=C[C@@H](C)[C@@H](OC(=O)Nc1ccc(SC)cc1)c1ccc(OCCO)cc1 | 1.51 | 1.21 | 0.462 | 0.719 | 0.0078 | 0.0877 | -1.64 | 0.191 | 1.04 | -4.2 (inactive)
CCOC(=O)C1=C[C@@H](c2ccccc2)N(S(=O)(=O)c2ccc(C)cc2)[C@H]1c1ccccc1 | 0.421 | 0.574 | 0.681 | -0.276 | 0.379 | 0.466 | 1.47 | 0.543 | 0.197 | 1.94 (inactive)
CCCCC(=O)N(CCN1CCOCC1)[C@@H]1CC(C(=O)NCCO)=C[C@H](Oc2c(I)cc(CO)cc2OC)[C@H]1O | 0.438 | 0.358 | -0.444 | -0.0237 | 0.328 | 0.902 | 0.809 | 0.612 | 0.0626 | -0.658 (inactive)
C=C(CCCC)C(=O)CC[C@H](OC(=O)c1ccccc1-c1ccccc1C(=O)O)c1ccccc1OCCO | 1.51 | 0.341 | -0.218 | 0.412 | 0.419 | 0.448 | 0.58 | 0.311 | -0.107 | -1.82 (inactive)
Cc1ccccc1C(O)C1C=CC2C(=O)NC(=O)C2N1Nc1ccc(Cl)cc1Cl (stereo not given) | 0.817 | 1.18 | 0.276 | 0.866 | 0.802 | -0.344 | -1.06 | 0.518 | 0.951 | -1.08 (inactive)
CC(C)[C@H]1NC(=O)[C@@]23C(=O)N[C@@H](Cc4ccccc4)C2[C@H](C)[C@@]2(C)O[C@H]2C3/C=C/C/C=C\CNC(=O)[C@H](Cc2ccccc2)NC1=O (stereo not given in full) | 0.591 | 0.973 | 0.117 | 0.982 | 1.31 | 1.42 | -0.182 | 1.57 | 0.489 | -0.894 (inactive)
COC(=O)C1=CC(CCCO)=CC(C)N(Cc2cccc(OC(F)(F)F)c2)C=C1C(=O)OC (stereo not given) | 0.178 | 0.702 | 0.955 | -0.269 | -0.278 | -0.807 | 0.142 | -0.0105 | 1.11 | 0.347 (inactive)
C=C(/C(=C/C[C@H](OC(=O)c1ccncc1)c1cccc(OCCO)c1)c1cnc2ccccc2c1)C(C)C | 0.291 | 0.952 | 0.807 | 0.247 | 1.46 | 1.85 | 0.945 | 1.6 | 1.33 | -0.799 (inactive)
O=C1C2C=CC(C(O)c3cc(C(F)(F)F)cc(C(F)(F)F)c3)N(Nc3ccccc3F)C2C(=O)N1c1ccccc1 (stereo not given) | -0.102 | 1.21 | 0.76 | 0.847 | 0.21 | -0.215 | -1.58 | -0.173 | 0.416 | 0.668 (inactive)
CC(C)CNC(=O)[C@@]1(C)c2ccccc2C(=O)N(Cc2cc(C(F)(F)F)cc(C(F)(F)F)c2)[C@H]1c1ccc(CO)cc1 | -0.738 | -0.391 | -0.342 | -1.03 | -0.117 | 0.0193 | 0.843 | 0.0325 | -0.356 | -0.0582 (inactive)
C=CCNC(=O)[C@@H]1[C@H]2C(=O)O[C@H](c3ccccc3)[C@H](c3ccccc3)N2[C@H](c2ccc(O)cc2)[C@@]12C(=O)Nc1ccc(C#CCC(C(=O)OC)C(=O)OC)cc12 | -0.414 | 1.2 | 0.267 | 0.0847 | 1.24 | 0.464 | -1.22 | 0.147 | 0.0307 | -0.108 (inactive)

Source: PubChem BioAssay
